HPGD inh = qHTS Assay for Inhibitors of HPGD (15-Hydroxyprostaglandin Dehydrogenase); AID 894, 2007; 4.3% of 150,000 active; Potency, µM, inactives show top-dose activity change, negative = inhibition, usual class: inhibitors; purified HPGD, NADH fluorescence kinetic, PGE2 substrate; note: potency is the fitted concentration of half-maximal effect
Target sequence (P15428 whole entry, looked up): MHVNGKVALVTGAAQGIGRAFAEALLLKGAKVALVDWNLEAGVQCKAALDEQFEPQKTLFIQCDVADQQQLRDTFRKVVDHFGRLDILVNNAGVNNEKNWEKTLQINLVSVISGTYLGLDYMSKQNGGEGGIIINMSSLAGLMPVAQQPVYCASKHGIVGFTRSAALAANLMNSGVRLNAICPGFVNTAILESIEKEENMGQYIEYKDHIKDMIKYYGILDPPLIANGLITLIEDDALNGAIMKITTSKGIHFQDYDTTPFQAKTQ
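NADH formation kinetics: reaction with 30 uM PGE2 and 1 mM NAD+ (final), 20 nM enzyme, Tris-HCl pH 8 with Tween 20, after 15 min compound preincubation at room temperature. Fluorescence change, last versus first of five reads.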
LMNA splice mod = qHTS Assay for Modulators of Lamin A Splicing; HeLa LMNA splicing GFP/RFP minigene ratio, 48 h; Potency, µM (top dose mostly 46.1 µM), for the others: top-dose ratio change, negative = inhibition, usual class: inhibitors; 0.01% of 200,000 active; AID 1487, 2009; active = well fitted inhibition curve with a large enough effect in the signal ratio, with a control signal flat, not every such curve was filed as active; inconclusive = small, poorly fitted or top-dose-only effect, or effect the other way, or a change in a side signal; the % refers to the signal ratio; note: potency is the fitted concentration of half-maximal effect
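S3 HeLa cells stably expressing lamin A-EGFP splicing minigene plus DsRed2, 600 cells/well, 48 h compound exposure at 37C. Laser-scanning cytometry; analysed as GFP (500-530 nm)/RFP (575-640 nm) total intensity ratio; 0.5% DMSO vehicle.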
PNC assembly inh = High Content Assay for Compounds that inhibit the Assembly of the Perinucleolar Compartment; 3.1% of 140,000 active; PC3M PTB-GFP, PNC prevalence imaging, 16 h; active compounds read low; activity change (PNC), negative = inhibition, % at 10 µM;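 active = readout at or below -70, meaning at least 70% loss of cells showing the perinucleolar compartment, a nuclear body marking cancer cells; inconclusive = readout between -30 and a set limit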;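 note: plate controls were DMSO wells for no effect and camptothecin positive control wells for full effect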
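Read-out is percentage of cells bearing a perinucleolar compartment, from automated 20x imaging of fixed, Hoechst-stained PC3M PTB-GFP cells. Cells were seeded 4 h, then exposed 16 h to compound (23 nl of library stock) in duplicate plates.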
ALOX12 inhib = qHTS Assay for Inhibitors of 12-hLO (12-human lipoxygenase) | purified 12-hLO, xylenol orange hydroperoxide absorbance | Potency, µM (top dose mostly 57.1 µM), for the others: at the highest dose activity change, negative = inhibition, most hits filed as inhibitors | 0.12% of 150,000 active | AID 1452, 2008; active = well fitted inhibition curve with a large enough effect; inconclusive = small, poorly fitted or top-dose-only effect; note: potency is the fitted concentration of half-maximal effect; nearly all actives have a fitted effect of over 55% in size
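Hydroperoxide formation by human 12-lipoxygenase from 40 uM arachidonic acid was followed colorimetrically via ferric-xylenol orange complex, using the 573/405 nm absorbance ratio. Enzyme concentration was 150 nM, with 30 min reaction at room temperature.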
ALDH1A1 block = qHTS Assay for Inhibitors of Aldehyde Dehydrogenase 1 (ALDH1A1) | Aldehyde dehydrogenase 1A1 (Homo sapiens), P00352 | Purified ALDH1A1, NADH fluorescence, propionaldehyde substrate | Potency, µM (top dose mostly 75.3 µM), inactives show at the highest dose activity, negative = inhibition, actives largely listed as inhibitors | 7.3% of 220,000 active;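 note: potency is the fitted concentration of half-maximal effect; plate controls were no enzyme wells and a reference inhibitor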
The depositor's hits bear a star; [ ] = remark or other dose. Rows were chosen to be rich in hits. Some 10% of all compounds tested hit in one or more screens of this group. Unless noted, calls come from the whole dose curve; as a rule, active = well fitted inhibition curve with a large enough effect (not every such curve was filed as active); inconclusive = small, poorly fitted or top-dose-only effect, or another doubt; inactive = no such curve, though single readings can be large or run the other way. Unless noted, % is set by controls: 0 for no effect and ±100 for the full control effect.

How did O=C(CSc1n[nH]c(-c2ccco2)n1)N1c2ccccc2Sc2ccccc21 do in these assays?
HPGD inh: 13µM*; LMNA splice mod: -11%; PNC assembly inh: inconclusive; ALOX12 inhib: -21%; ALDH1A1 block: 7.9µM*

How did COc1ccc(C)cc1N(CC(=O)Nc1cccnc1)S(=O)(=O)c1ccccc1 do in these assays?
LMNA splice mod: -12%[46 µM]; ALDH1A1 block: 12%

How did Cn1c(CN2CCCCC2)nc2cc([N+](=O)[O-])ccc21 do in these assays?
ALDH1A1 block: 11µM*

How did Cc1nn(C(=O)c2nn(C)cc2[N+](=O)[O-])c(C)c1Br do in these assays?
ALDH1A1 block: 6%

What do the screens show for `Cc1ccc(C)c(NC(=O)CN2C(=O)c3cccnc3Oc3ccc(C)cc32)c1`?
LMNA splice mod: 5%[46 µM]

What do the screens show for `CC#C[C@@]1(O)CC[C@H]2[C@@H]3CCC4=CC(=O)CCC4=C3[C@H](c3ccc(N(C)C)cc3)C[C@]21C`?
HPGD inh: 5%; LMNA splice mod: inconclusive; ALOX12 inhib: -6%[25.6 µM]; ALDH1A1 block: 7%[20.9 µM]

Results for CC1CN(C(=O)N2CCC(C(=O)NCCCc3ccccc3)CC2)c2ccccc2O1 (configuration not stated) ?
LMNA splice mod: 20%[46 µM]

What do the screens show for `CC(=O)N1CCC[C@@]2(CCN(Cc3ccc(C#N)cc3)C2)C1`?
HPGD inh: -7%; ALOX12 inhib: 2%; ALDH1A1 block: -13%

Results for O=C(NC1CC(=O)N(c2ccccc2)C1)c1ccc(S(=O)(=O)N2CCCC2)cc1 (configuration not stated) ?
LMNA splice mod: 5%[46 µM]

What do the screens show for `CCOC(=O)C1=C(CSc2nc(C)cc(C)c2C#N)OC(N)=C(C#N)C1c1ccccc1` (configuration not stated)?
HPGD inh: inconclusive; LMNA splice mod: 8%; PNC assembly inh: 17; ALOX12 inhib: inconclusive; ALDH1A1 block: 10µM*

How did CCCc1[nH]nc2c1C(c1cc(OC)cc(OC)c1)C(C#N)=C(N)O2 (configuration not stated) do in these assays?
HPGD inh: -26%; LMNA splice mod: 14%; PNC assembly inh: -12; ALOX12 inhib: -2%; ALDH1A1 block: -8%

What do the screens show for `Cc1ccc(C)c(N2CCN(C(=O)C3CCCN(S(=O)(=O)c4c(C)[nH]c(=O)[nH]c4=O)C3)CC2)c1` (configuration not stated)?
HPGD inh: -4%; LMNA splice mod: -5%; PNC assembly inh: -86*; ALOX12 inhib: 3%; ALDH1A1 block: 5%

What do the screens show for `COc1ccc(-c2nc3cnc(N4CCN(C)CC4)nc3n(-c3ccc(OC)cc3)c2=O)cc1`?
LMNA splice mod: 18%; ALDH1A1 block: inconclusive

How did C=CCNC(=O)CNS(=O)(=O)c1ccc(F)cc1 do in these assays?
HPGD inh: 32µM*; LMNA splice mod: 20%; PNC assembly inh: 53; ALOX12 inhib: 0%; ALDH1A1 block: inconclusive

How did O=C1CCC=C1C(O)c1ccc2c(c1)OCO2 (configuration not stated) do in these assays?
HPGD inh: 0%; ALOX12 inhib: -2%; ALDH1A1 block: -2%

What do the screens show for `CCOc1ccccc1CNS(=O)(=O)c1ccc2[nH]c(=O)ccc2c1`?
LMNA splice mod: -2%[46 µM]

What do the screens show for `CC(=O)C1=C(C)NC(SCC(=O)c2ccccc2)=C(C#N)C1c1ccco1` (configuration not stated)?
HPGD inh: 32µM*; LMNA splice mod: inconclusive; PNC assembly inh: 11; ALOX12 inhib: -18%; ALDH1A1 block: 20µM*

Results for Cc1ccc(C2C(C(=O)c3cccs3)=C(O)C(=O)N2CCN2CCOCC2)o1 (configuration not stated) ?
HPGD inh: -16%; LMNA splice mod: 7%; PNC assembly inh: inconclusive; ALOX12 inhib: -10%; ALDH1A1 block: 18µM*

What do the screens show for `COC(=O)c1ccc(C(NC(=O)OCc2ccccc2)/C(C)=C/[C@@H](C)C(=O)NCc2cccnc2)cc1` (some centres not stated)?
HPGD inh: -4%; ALOX12 inhib: 4%; ALDH1A1 block: -5%

How did Cc1ccsc1C(=O)NC(C)c1ccc2c(c1)OCO2 (configuration not stated) do in these assays?
HPGD inh: -8%; LMNA splice mod: 1%; PNC assembly inh: -119*; ALOX12 inhib: -3%; ALDH1A1 block: 10%

How did O=C(O)c1ccccc1NS(=O)(=O)c1ccc(NNC(=S)Nc2ccc(OC(F)F)cc2)c([N+](=O)[O-])c1 do in these assays?
ALDH1A1 block: 3.5µM*

How did CC(C)C(c1nnnn1C1CCCC1)N1CCCc2ccccc21 (configuration not stated) do in these assays?
HPGD inh: -17%; LMNA splice mod: inconclusive; PNC assembly inh: -100*; ALOX12 inhib: -1%; ALDH1A1 block: inconclusive

What do the screens show for `O=C(O)C1Nc2c(O)cc(Cl)c([N+](=O)[O-])c2C2C=CCC12` (configuration not stated)?
LMNA splice mod: inconclusive; ALDH1A1 block: 13µM*

What do the screens show for `O=C(CCS(=O)(=O)c1cccc2nonc12)NCc1ccc(Cl)cc1`?
LMNA splice mod: -21%[9.22 µM]; ALDH1A1 block: 8.9µM*

How did Cc1ccc(CNC(=O)CN(C)S(=O)(=O)c2cccs2)cc1 do in these assays?
LMNA splice mod: -1%[9.22 µM]; ALDH1A1 block: 6%

Results for O=C(CNc1ccccc1)N/N=C/c1ccc([N+](=O)[O-])cc1 ?
HPGD inh: -2%; LMNA splice mod: -9%; PNC assembly inh: 68; ALOX12 inhib: 0%; ALDH1A1 block: 3.5µM*

What do the screens show for `Cc1ccc2cc(CN(Cc3nnnn3C3CCCCC3)CC3CCCO3)c(=O)[nH]c2c1` (configuration not stated)?
HPGD inh: -12%; LMNA splice mod: 6%; PNC assembly inh: -10; ALOX12 inhib: inconclusive; ALDH1A1 block: 8.9µM*

How did CN(Cc1ccccc1)C(=O)c1oc(=O)c2ccccc2c1-c1ccccc1 do in these assays?
HPGD inh: -9%; LMNA splice mod: inconclusive; PNC assembly inh: 82; ALOX12 inhib: 2%; ALDH1A1 block: inconclusive

Results for Oc1ccc(Cl)cc1C=Nc1cnc2ccccc2c1 ?
HPGD inh: inconclusive; ALOX12 inhib: -2%[11.4 µM]; ALDH1A1 block: -11%[13.5 µM]

What do the screens show for `COc1ncc2nc(CCc3ccccc3)c(=O)n(CCC#N)c2n1`?
HPGD inh: -21%; ALOX12 inhib: 2%; ALDH1A1 block: inconclusive

What do the screens show for `CCN1C=C(Cc2cccs2)C2=C(C1)C(c1cccs1)C(C#N)=C(N)O2` (configuration not stated)?
HPGD inh: -24%; LMNA splice mod: inconclusive; PNC assembly inh: -24; ALOX12 inhib: -29%; ALDH1A1 block: 20µM*

Screening data (PubChem BioAssay)
